The campaign covered roughly 300,000 compounds. About 37,000 (12%) were called active. The sample holds actives, similar compounds and a random draw of the others, so the mix is not that of the screen. Unmarked numbers belong to inactive results. Cut-off read from the data, not from the text of the source: active = max response mostly above about 13% (no sharp cut-off); inactive = mostly below about 14%.

The nature of the assay: Cycloheximide Counterscreen for Small Molecule Inhibitors of Shiga Toxin. Note: read at 38.3 µM for the half of the compounds with a filed dose; 0% is about no effect. Particulars: cell reporter, cycloheximide protein synthesis inhibition counterscreen; active compounds read high. A general note: Counterscreens check selectivity or assay interference.
As to `O=C(CSc1nnc(-c2ccc(NS(=O)(=O)c3ccccc3)cc2)o1)NCC1CCCO1` (stereo not drawn), the max response is -1.17%.

For `O=C(CCn1nnnc1CN1CCOCC1)N1CCC(c2ccccc2Cl)C1` (stereo not drawn), the max response was -3.06%.

As to `CONC(=O)c1cc(OCC(F)(F)F)ccc1OCC(F)(F)F`, the max response is -3.39%. Consider `O=C1CN(c2nc(-c3ccccc3)c3cc(Br)ccc3n2)c2ccccc2N1`, for which the max response was -2.03%. Under `Cc1noc(C)c1-c1ccc2ncnc(NCc3ccc(F)c(F)c3)c2c1` stands -5.05%; under `CCCc1cc(C(=O)Nc2ccc(C(=O)OC)cc2)cs1`, 18.2% (active). Regarding `COc1ccc(-c2nc3c(s2)CCc2onc(-c4ccc(OC)cc4)c2-3)cc1`, the max response was -2.4%. Under `C/C(=N/Nc1ccc(Cl)cc1)c1cnnc(-c2ccccc2)n1` stands -2.47%; under `O=C(Nc1nnc(C2CC2)s1)c1cc(Cl)sc1Cl`, 12.2% (active); under `Cc1ccc(CCN2CC(C(=O)NCCc3ccccc3)CC2=O)cc1` (stereo not drawn), 20.4%. For the compound `Cc1ccc(CNC(=O)C2CCCN2S(=O)(=O)c2ccc3c(c2)C(C)(C)C(=O)N3C)cc1` (stereo not drawn), the max response was -3.55%. Regarding `Cn1c(COc2ccc(Cl)cc2)nc2ccccc2c1=O`, the max response was 31.5%.

Consider `C=CCN(CC=C)S(=O)(=O)c1ccc(C(=O)Nc2sc3c(c2C(N)=O)CCCCC3)cc1`, for which the max response is 3.07%. For the compound `CCOC(=O)C1=C(O)/C(=C/c2cc(C)n(-c3ccccc3)c2C)N=C1C`, the max response is 10.2% (active). Under `O=[N+]([O-])c1ccc2[nH]c3c(c2c1)CCCC3O` (stereo not drawn) stands -4.82%; under `CN1CCN(S(=O)(=O)c2cccc(C(=O)N3CCc4ccccc43)c2)CC1`, -1.65%; under `COC(=O)CSc1nnc(NC(=O)CCc2ccccc2)s1`, 14%. In the case of `CC(=O)Nc1ccc(Nc2c3ccccc3nc3ccccc23)cc1`, the max response is -9.79%. Next, `CCc1nnc(NC(=O)Cc2cccs2)s1`: 1.7%. Next, `COc1ccc(-c2noc(CNC(=O)C(C)Oc3ccccc3)n2)cc1` (stereo not drawn): 0.411%; `COc1ccc(S(=O)(=O)N2CCOCC2)cc1C(=O)NC1CCCCC1`: -2.56%; `COc1cccc(OCc2nnc3n2N=C(c2ccccc2)C(CC(=O)O)S3)c1` (stereo not drawn): 9.69%.

On to `O=C(Nc1ccc(C(=O)N2CCCCC2)cc1)c1cccc([N+](=O)[O-])c1`, for which the max response is -4.06%.

Consider `Oc1ccc(Cl)cc1/C=N/c1nc2ccccc2[nH]1`, for which the max response is 23.3%.

Regarding `Cc1ccc(NC2CCCN(C(=O)CCc3cn[nH]c3)C2)cc1C` (stereo not drawn), the max response is 2.58%. As to `COc1cccc(-c2nn(-c3ccccc3)cc2/C=C(\C#N)C(=O)NCCCn2ccnc2)c1`, the max response was 10.5%. Under `O=C(CN1CCOCC1)Nc1ccc(NC(=O)CN2CCOCC2)c(Cl)c1` stands -4.13%; under `CC(=O)c1ccc2c(c1)OCCOCCOc1ccc(C(C)=O)cc1OCCOCCO2`, 0.857%; under `CCN1C(=O)/C(=c2\s/c(=C3\Sc4ccccc4N3C)c(=O)n2C)N(C)C1=S`, 22.3% (active).

As for `CC(NC(=O)COc1ccc(-c2ccccc2)cc1)C1CCCO1` (stereo not drawn), the max response is 1.81%. `O=C(O)/C=C/c1cn(-c2ccccc2)nc1-c1cccs1`: the max response is 20.8% (active). As for `CC(NC(=O)c1cc(=O)[nH]c2ccccc12)c1ccc(F)cc1F` (stereo not drawn), the max response is -4.29%.

In the case of `C[C@H](NC(=O)[C@@H]1Cc2ccccc2CN1C(=O)OC(C)(C)C)C(=O)NC1CCCC1`, the max response was 0.878%. Next, `CCCCn1c(N)c(N(CC)C(=O)c2ccccc2C(F)(F)F)c(=O)[nH]c1=O`: -3.22%.

As for `Cc1nn(C)cc1CNC(=O)Nc1ccc(Cl)cc1`, the max response was 21.8% (active).

Take `CC1CCc2sc(C(=O)N/N=C/C3CCCCC3)cc2C1` (stereo not drawn): the max response is 8.2%.

As for `O=C(Nc1ccnn1C1CCN(C/C=C/c2ccc(F)cc2)CC1)C1CCCC1`, the max response was -1.88%.

In the case of `S=c1[nH]ccn1-c1ccc(Cl)cc1`, the max response was -4.55%. For `COc1ccc(NC(=O)Nc2ccc3nsnc3c2)cc1`, the max response is 49.2% (active).

`CCOC(=O)c1[nH]c2ccc(OC)cc2c1NC(=O)CCN1CCN(Cc2ccccc2)CC1`: the max response was 2.39%. Turning to `Cc1c(C(=O)NC(=S)NCc2cccnc2)oc2ccccc12`, the max response is 6.33%. On to `CCn1ccnc1CN(C)C(=O)c1cc(COc2ccc(Cl)cc2OC)on1`, for which the max response is 39.1% (active). As to `Clc1ccc(-c2csc(-c3ccncc3)n2)cc1`, the max response is 49.1% (active).

For `CC1(C)C2CCC1(C)C(OC(=O)c1ccc(O)cc1)C2` (stereo not drawn), the max response is -2.8%. For `COc1ccccc1Oc1ccc(S(=O)(=O)Nc2cccnc2)cc1`, the max response is -1.76%.

For `CC(CNC(=O)c1ccc(Br)o1)NC(=O)c1ccc(Br)o1` (stereo not drawn), the max response is -3.59%. Under `C=CCOC(=O)C1=C[C@@H](c2ccccc2)C[C@@H](OCc2ccc(CO)cc2)O1` stands 8.03%; under `COCc1cc(=O)oc2cc(NS(=O)(=O)c3ccc(C)cc3)ccc12`, 2.21%.

On to `COc1ccc(C(C(=O)NC(C)(C)C)N(C(=O)Cn2nnc3ccccc32)c2ccc(C(C)=O)cc2)cc1O` (stereo not drawn), for which the max response was 14.1% (active). In the case of `FC(F)Oc1ccccc1C1CC(c2ccc(Br)s2)Nc2ncnn21` (stereo not drawn), the max response was -4.82%. With `CC(C)CC(=O)c1c[nH]c(C(=O)NCc2ccccc2)c1`, the max response is -3.39%.

`N/C(=N\OC(=O)CCc1ccccc1)c1cccnc1`: the max response was 27.3% (active). Regarding `COc1ccc2cc(S(=O)(=O)Nc3ccccn3)ccc2c1`, the max response is -3.68%. `COc1cccc(C(=O)Nc2ccc(N3CCN(C(=O)c4ccco4)CC3)cc2)c1`: the max response is -5.64%. `COc1ccc(-c2nc(CCNC(=O)c3ccc(Br)o3)cs2)cc1`: the max response was 13.1%. Next, `Cc1ccccc1CN1CCC(C(=O)Nc2ccc(Oc3cccnc3)cc2)CC1`: 1.17%; `O=C(CNC(=O)OCc1ccccc1)Oc1cc2oc(=O)cc(-c3ccccc3)c2cc1Cl`: 7.2%; `CCCn1c(=O)c(C(=O)Nc2cc(C)ccn2)c(O)c2ccccc21`: 9.34% (active). Under `COCCCN1C(=O)C(=O)/C(=C(/O)c2ccc(S(=O)(=O)N3CCOCC3)cc2)C1c1ccc(F)cc1` (stereo not drawn) stands -2.34%. For `CCc1ccc(NC(=O)Cn2ncn3c(cc4ccccc43)c2=O)cc1`, the max response was -4.36%.

As to `COC(=O)c1sccc1NC(=O)c1csc2c1CCCC2`, the max response was 11.4%. `CN1C(=O)c2ccc(NC(=O)C3CCCCC3)cc2C1=O`: the max response is 1.88%. In the case of `O=C(Cn1nc([N+](=O)[O-])nc1Br)NC1CCCCC1`, the max response was -4.71%.

The record behind these values is PubChem BioAssay AID2314 (National Center for Advancing Translational Sciences (NCATS), 2010).
